Consider 53 compounds from ChEMBL document CHEMBL3988442, “University of Dundee, Small-Polar-MMV Screening Library” (2021).

About 13,000 (27%) of roughly 48,000 compounds showed an effect of 50% or more. Some of the results follow.

The assay concerns Wolbachia pipientis. The assay can be described thus: Anti-Wolbachia Cell-Based Screen. The assay is classed as functional. Set-up: scale not given: in the data most compounds retested in dose-response had high values. The conditions noted are these: 5 µM.
`CCn1cc(-c2nn3c(C(C)C)nnc3s2)c(C)n1`: the “Percent Effect” value is 106.3%. With `O=C(O)c1ccccc1-c1c(-c2ccccc2)ncn1CC1CCCO1` (stereo not drawn), the “Percent Effect” value is -2.227%.

In the case of `Cc1cc(CNC(=O)[C@H]2CCCCN2C(=O)OC(C)(C)C)on1`, the “Percent Effect” value is -34.39%. `Cc1cnn(CC2CCCN2C(=O)c2cccc(-n3cnnn3)c2)c1` (stereo not drawn): the “Percent Effect” value came to -8.957%.

For the compound `Cc1csc2c(N3CCC(NCCCC4CCOC4)CC3)ncnc12` (stereo not drawn), the “Percent Effect” value is recorded as 7.139%. As to `Nc1nc(N)c2c(n1)OC1(CCN(C(=O)CC3CCCNC3)CC1)C2` (stereo not drawn), the “Percent Effect” value is given as 130%. Next, `COCc1cccc(CNc2cnn(C(C)(C)C)c(=O)c2Cl)c1`: -38.78%; `N#Cc1ccc(CN2CCN(C(=O)CCn3cncn3)CC2)cc1`: -1.452%; `O=C1CC(c2ccc(C(=O)O)cc2)c2ncn(-c3ccccc3F)c2N1` (stereo not drawn): 10.34%.

For the compound `CCOCC1CN(C(=O)Cc2cccs2)Cc2ccnn2C1` (stereo not drawn), the “Percent Effect” value is -16.86%. As to `CN1CCCC1c1ccc(C(=O)Nc2c3c(nn2C)CCC3)s1` (stereo not drawn), the “Percent Effect” value came out at 105.6%.

`O=C(O)c1cccnc1CN1CCCCC1CCc1cccc(O)c1` (stereo not drawn): the “Percent Effect” value is recorded as 117.3%. Take `Cc1ccc(NC(=O)Cn2ccc3c(=O)n(C)ccc32)cc1F`: the “Percent Effect” value is 136.8%.

`CC(C)OC(=O)c1ccc(Cl)c(NC(=O)NCCN2CCOCC2)c1`: the “Percent Effect” value is -2.134%. Then `CCc1nccc(CN2CCCC(c3nn(C)c(=O)n3CC)C2)n1` (stereo not drawn), with 16.29%; and `CC(C)CCN1C2(CCN(C(=O)C3(C)CC3)C2)c2ccccc2S1(=O)=O` (stereo not drawn), with 92.1%; and `Cc1nc(C)n(CC2CCCCN2Cc2cscn2)n1` (stereo not drawn), with 10.69%. Then `COc1ccc(OC)c(C(O)CN2CCN(C3CCCC3)CC2)c1` (stereo not drawn), with 3.384%; and `Cc1cn2c(n1)CCC(NC(=O)c1cnc(C)nc1C(C)C)C2` (stereo not drawn), with 1.666%; and `O=C(CCCc1ncc(-c2ccccc2)o1)N1CCN(CCO)CC1`, with -1.483%. Then `Cc1noc(C)c1S(=O)(=O)N1C[C@@H](C(=O)O)[C@H](c2ccccn2)C1`, with -14.24%; and `Cc1c[nH]c(CN2CCN(C)C3(CCC(=O)N(CC4CC4)CC3)C2)n1` (stereo not drawn), with -1.954%; and `Cn1cnnc1CCNC(=O)c1ccccc1OC1CCC1`, with -17.05%.

On to `CNC(=O)c1cc(C2CCCNC2)n[nH]1.Cl` (stereo not drawn), for which the “Percent Effect” value amounted to 96.41%. With `O=C(O)C(F)(F)F.O=C(O)C(F)(F)F.c1ccc(CN2CCc3ncnc(C4CC4)c3CC2)nc1`, the “Percent Effect” value was -2.713%. Regarding `CC1CCCN(c2nccn3c(=O)[nH]nc23)C1` (stereo not drawn), the “Percent Effect” value is listed as 119.4%.

Consider `CCC(C)NC(=O)CS(=O)(=O)Cc1cc(C)ccc1C` (stereo not drawn), for which the “Percent Effect” value is given as -1.911%. Then `CS(=O)(=O)CC(=O)N1C[C@@H]2CN(Cc3ccoc3)CCO[C@@H]2C1`, with -2.254%; and `Cc1oc(C(=O)O)cc1S(=O)(=O)Nc1cccc(Cl)c1F`, with 105.9%. With `Cc1nc(C)c(C(=O)N2CCc3c(Cl)cccc32)o1`, the “Percent Effect” value is given as -6.606%. Turning to `COc1c(C2CCCN2CC(=O)NCc2ccccn2)c(C)nn1C` (stereo not drawn), the “Percent Effect” value is listed as 101.4%. With `COCCN(C)C(=O)c1nc2c(s1)CCCN2C(=O)C1CC1`, the “Percent Effect” value was 11.31%. Next, `COCC1CC2(CCN(C(=O)c3oc4ccccc4c3C)CC2)CO1` (stereo not drawn): -1.277%; `Cc1cc(C)n(-c2ccnc(N3CCC(C(=O)N4CCCC4)CC3)n2)n1`: 4.916%; `COCCN(Cc1cnn(C)c1)c1nc(C)nc2sccc12`: 10.56%. Take `CN(CCc1ccccc1)C(=O)c1cc(CN2CCC(O)CC2)on1`: the “Percent Effect” value is reported as -17.23%.

With `Cc1ccc(C(CNC(=O)Cc2nc3ncccn3n2)N(C)C)cc1` (stereo not drawn), the “Percent Effect” value came out at -10.58%. Next, `CCc1ncc2c(n1)CN(Cc1nc(-c3ccsc3)no1)CC2`: -2.841%; `Cc1cc2cccc(C(=O)N3CC[C@@H](N)[C@H](O)C3)c2o1`: -9.123%; `Cc1cccc(C(=O)N2CCc3c(CN(C)C)nn(C)c3C2)n1`: 94.16%.

In the case of `CC(CCNC(=O)N(C)CC1CCOCC1)N1CCCCC1` (stereo not drawn), the “Percent Effect” value was -7.573%. `CC(C)(C)CC(=O)N1CSCC1C(=O)NC1=NCCS1` (stereo not drawn): the “Percent Effect” value amounted to 6.289%. Then `CCc1ncncc1C(=O)N1CCN(Cc2c(C)noc2C)CC1`, with -0.7919%; and `Cc1noc(C)c1-c1cncc(CC2CCN(C(=O)c3cc[nH]n3)C2)n1` (stereo not drawn), with 110.9%. Then `Cc1ccc(N2CC[C@H](OCC3CC3)[C@@H]2Cc2ccncc2)nn1`, with 112.9%; and `CC(Cn1cncn1)NC1CCN(Cc2cccc(O)c2)CC1` (stereo not drawn), with -16.09%; and `CC(=O)N1Cc2nc(C(=O)NCCc3cccnc3)oc2C1`, with -18.72%. Turning to `N[C@H]1CN(C(=O)c2ccc(CO)cc2)C[C@@H]1C1CC1`, the “Percent Effect” value is on record as -11.41%. Then `CCC(C#N)NC(=O)COC1CCCCC1` (stereo not drawn), with 0.5871%. Next, `CNc1cccc(C2CCCN(C(=O)c3cnccn3)C2)n1` (stereo not drawn): 101.6%; `CN(C)CCN1CCCC12CCN(Cc1nccn1C)CC2.O=C(O)C(F)(F)F.O=C(O)C(F)(F)F.O=C(O)C(F)(F)F`: 106.1%.

With `CNC(=O)C(C)(C)N1CCC[C@H]1C(=O)NC1CC1`, the “Percent Effect” value is recorded as 8.345%. Take `Cc1cccc(C(C)(C)NC(=O)CCS(C)(=O)=O)c1`: the “Percent Effect” value worked out at 2.509%.
